# Laboratory results reported in the supplement of paper PMC10646978.
# ± gives the standard deviation.
# Tests used:
# Conditions in all cases: modulator concentration 10 µM
# [1] = tested on: RAW-Dual (murine macrophage reporter line); assay: NF-kB reporter (SEAP) activity fold change vs agonist alone; higher = enhanced NF-kB activity
# Procedure, shortened: (§1)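 RAW-Dual murine macrophage reporter cells were seeded at 50 000 per well in 384-well plates and pre-incubated 1 hour at 37 °C with compound pin-transferred to 10 μM final. After 1 hour, a PRR agonist was added and cells incubated overnight. Supernatant NF-κB (SEAP, QUANTI-Blue, 620 nm absorbance) and IRF (Lucia luciferase, QUANTI-Luc, luminescence) signals were divided by the mean agonist-only control on the same plate to give fold change. Two replicate plates were averaged, with errors by propagation.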
# [2] = tested on: RAW-Dual (murine macrophage reporter line); assay: IRF reporter (Lucia luciferase) activity fold change vs agonist alone; higher = enhanced IRF activity
# Procedure, shortened: as §1
# [3] = tested on: RAW-Dual (murine macrophage reporter line); assay: viability score (confluency relative to resting cells, overnight) (fraction); higher = more viable, active = viable (0.7 or more)
# Procedure, shortened: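 Overnight exposure to 10 μM final compound was carried out on RAW-Dual macrophages in 384-well plates. IncuCyte software generated two confluency masks over all wells imaged with IncuCyte. The viability score gives confluency in relation to resting cells. A compound met the cutoff if each mask exceeded 70% of resting cells.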
# [4] = agonist: CpG ODN 1826 0.5 ug/mL
SMILES,"NF-kB reporter [1, 4]",NF-kB reporter ([1]; agonist: LPS 0.1 ug/mL),NF-kB reporter ([1]; agonist: MPLA […]),IRF reporter ([2]; agonist: 3'3'-cGAMP 10 ug/mL),IRF reporter ([2]; agonist: LPS 0.1 ug/mL),IRF reporter ([2]; agonist: MPLA […]),viability score [3]
OCC(S)CS (configuration not stated),0.949 ± 0.072,0.909 ± 0.059,0.988 ± 0.023,0.336 ± 0.034,0.84 ± 0.07,0.912 ± 0.081,0.994 (active)
C=C1C(=O)OC2C1CCC(C)=CCCC1(C)OC21 (configuration not stated),0.0586 ± 0.0046,0.0442 ± 0.0037,0.0844 ± 0.008,0.0346 ± 0.011,0.025 ± 0.0055,0.0274 ± 0.0061,0.253 (inactive)
Cc1ccc(S(=O)(=O)Nc2ccccc2-c2nc3ccccc3o2)cc1,2.45 ± 0.19,1.24 ± 0.081,1.45 ± 0.051,0.323 ± 0.033,1.09 ± 0.048,1.21 ± 0.08,0.713 (active)
O=C(O)c1ccc(NC(=O)c2cccc(F)c2)cc1,1.09 ± 0.091,1.01 ± 0.1,0.962 ± 0.061,0.963 ± 0.035,1.08 ± 0.056,0.994 ± 0.18,0.998 (active)
NS(=O)(=O)c1ccc(F)cc1,0.947 ± 0.076,1.04 ± 0.076,0.997 ± 0.11,0.977 ± 0.031,1.24 ± 0.2,1.23 ± 0.17,1.02 (active)
OCCN1CCN(CC/C=C2/c3ccccc3Sc3ccc(Cl)cc32)CC1 [Prestw-998],0.395 ± 0.067,0.914 ± 0.093,1.36 ± 0.26,0.303 ± 0.008,1.85 ± 0.3,2.43 ± 0.28,0.624 (inactive)
CCOc1ccc(N=Cc2c(Nc3ccc(OCC)cc3)nc3ccccn3c2=O)cc1,1.17 ± 0.13,0.984 ± 0.13,1.19 ± 0.17,0.855 ± 0.051,1.23 ± 0.14,1.41 ± 0.23,1.04 (active)
CCC(=O)Nc1ccc(S(=O)(=O)NCC2CCN(c3ncc(F)cn3)CC2)c(C)c1,1.06 ± 0.096,1.2 ± 0.096,1.04 ± 0.065,1.79 ± 0.1,1.21 ± 0.11,1.08 ± 0.093,0.986 (active)
Cc1nnc(C)n1N=Cc1ccc(Cl)c([N+](=O)[O-])c1,0.797 ± 0.062,0.874 ± 0.091,1.2 ± 0.1,0.898 ± 0.045,1.07 ± 0.072,1 ± 0.1,0.99 (active)
O=C(NCC1(O)CCc2ccccc2C1)c1cccc(C(F)(F)F)c1 (configuration not stated),0.848 ± 0.041,0.939 ± 0.1,0.957 ± 0.054,0.989 ± 0.045,1.09 ± 0.26,1.12 ± 0.43,0.994 (active)
Clc1ccc(Nc2nc(Nc3ccc(Cl)cc3)nc(N3CCOCC3)n2)cc1,0.794 ± 0.072,0.902 ± 0.068,1.1 ± 0.15,0.805 ± 0.12,1.26 ± 0.23,1.37 ± 0.45,1.03 (active)
Cc1cccc(C(=O)ON=C(c2ccncc2)c2ccc([N+](=O)[O-])cc2)c1,0.806 ± 0.07,0.838 ± 0.039,1.06 ± 0.099,1.03 ± 0.068,1.43 ± 0.083,1.61 ± 0.14,1 (active)
CCOc1ccc2nc(SC3CC(=O)N(c4cccc(Cl)c4)C3=O)sc2c1 (configuration not stated),0.954 ± 0.091,1.04 ± 0.058,0.785 ± 0.047,0.778 ± 0.046,1.11 ± 0.079,1.04 ± 0.16,1.01 (active)
O=C(O)CC(C(=O)O)N1C(=O)C(=C2C(=O)Nc3ccc(Br)cc32)SC1=S (configuration not stated),0.775 ± 0.28,1.05 ± 0.11,0.837 ± 0.069,0.894 ± 0.036,1.24 ± 0.15,1.59 ± 0.4,0.995 (active)
CC1(C)CC(=O)c2c(nc3ccc(Br)cc3c2N)C1.Cl,0.513 ± 0.035,1.08 ± 0.067,0.883 ± 0.053,0.771 ± 0.036,1.07 ± 0.12,1.11 ± 0.11,0.995 (active)
CC(C)(C)C(=O)C(Oc1ccc(Cl)cc1)n1ccnc1 (configuration not stated),1.3 ± 0.33,0.983 ± 0.33,1.08 ± 0.13,1.07 ± 0.044,1.31 ± 0.36,1.34 ± 0.1,0.892 (active)
COC(CNS(=O)(=O)c1ccccc1Br)c1ccc(C)s1 (configuration not stated),1.04 ± 0.1,1.05 ± 0.095,1.13 ± 0.086,0.86 ± 0.082,0.965 ± 0.058,0.854 ± 0.098,0.997 (active)
COc1nc(C)cnc1NS(=O)(=O)c1cccnc1-c1ccc(-c2nnco2)cc1,0.964 ± 0.21,0.98 ± 0.18,1 ± 0.09,0.852 ± 0.047,0.982 ± 0.26,1.06 ± 0.24,0.979 (active)
Cl.N=C(N)NC(=O)c1nc(Cl)c(N)nc1N,1.2 ± 0.18,1.15 ± 0.22,0.891 ± 0.063,0.984 ± 0.03,1.4 ± 0.25,1.3 ± 0.12,0.988 (active)
CCOc1ccc(C=c2sc3nc4ccccc4n3c2=O)cc1Cl,1.07 ± 0.064,1.02 ± 0.095,0.979 ± 0.031,1.01 ± 0.036,1.06 ± 0.051,0.974 ± 0.094,0.998 (active)
CCN(CC)Cc1cc(Nc2ccnc3cc(Cl)ccc23)ccc1O.Cl.Cl.O.O,0.606 ± 0.026,0.671 ± 0.054,0.944 ± 0.068,1.39 ± 0.23,1.22 ± 0.24,1.16 ± 0.46,0.931 (active)
CSc1nc2cc(Oc3cccc(Cl)c3Cl)c(Cl)cc2[nH]1,0.416 ± 0.14,0.771 ± 0.084,0.63 ± 0.037,0.831 ± 0.025,1.41 ± 0.26,1.34 ± 0.21,0.921 (active)
O=C1C(Cl)=C(N2CCCCC2)C(=O)N1c1cc(Cl)c(Cl)cc1Cl,0.743 ± 0.063,0.737 ± 0.049,0.857 ± 0.03,0.352 ± 0.026,1.07 ± 0.1,1.01 ± 0.15,0.993 (active)
CC1(C)NC(=O)N(c2ccc([N+](=O)[O-])c(C(F)(F)F)c2)C1=O,1.26 ± 0.41,1.11 ± 0.23,0.897 ± 0.052,0.868 ± 0.035,1.17 ± 0.21,1.25 ± 0.2,0.968 (active)
CCOC(=O)c1ccc(NC(=O)c2sc(NC(=O)c3cc(OC)c(OC)c(OC)c3)c(C(=O)OCC)c2C)cc1,1 ± 0.095,1.02 ± 0.079,0.895 ± 0.058,0.969 ± 0.025,1.53 ± 0.25,1.14 ± 0.12,1.01 (active)
CC#CC(=O)Nc1ccc(N2CCOCC2=O)c(C)c1,0.993 ± 0.062,1.01 ± 0.086,1.01 ± 0.092,0.961 ± 0.058,0.913 ± 0.084,0.865 ± 0.14,1.01 (active)
